# This is a sample that favours compounds with a hit; in the whole collection about 3.4% have one here.
# SIRT5 inh: sirtuin-5 (human) deacylase inhibition; inhibition, % at 15 µM; Q9NXA8; actives 1.1% (n = 330,000); Purified SirT5, succinyl-peptide AMC, trypsin-coupled fluorescence; AID 652115; in the data active = inhibition above about 15%; inconclusive = no clear call, values can overlap the other calls
# Target sequence (Q9NXA8 whole entry, looked up): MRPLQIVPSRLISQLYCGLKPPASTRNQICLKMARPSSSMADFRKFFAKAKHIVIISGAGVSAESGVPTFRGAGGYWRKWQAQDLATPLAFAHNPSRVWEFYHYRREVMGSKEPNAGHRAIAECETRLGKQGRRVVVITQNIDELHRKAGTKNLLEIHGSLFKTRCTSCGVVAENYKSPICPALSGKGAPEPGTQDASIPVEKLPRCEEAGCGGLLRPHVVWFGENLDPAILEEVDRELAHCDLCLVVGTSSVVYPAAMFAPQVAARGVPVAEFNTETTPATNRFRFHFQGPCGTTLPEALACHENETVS
# PGC1a acetyl inh: PGC1a acetylation modulation, inhibitor mode | U2OS PGC1a acetylation, AlphaScreen anti-acetyl-lysine; with virally co-expressed GCN5 acetyltransferase | inhibition, % at 15.6 µM | actives 0.17% (n = 350,000);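 active = every replicate shows inhibition of at least 40%; inconclusive = mean inhibition at least 40% but some replicate below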;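 also: 0% = neutral control wells and 100% = positive control wells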
# PAX8 reporter: inhibitors of PAX8 transcriptional activity in RMG-I cells | RMG-I TPO-luciferase reporter, SteadyGlo, 24 h | inhibition, % at 12.6 µM | actives 1.2% (n = 360,000);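 active = mean replicate inhibition at least 60% with every replicate also reaching 60%; inconclusive = only one of the two criteria is met; inactive = mean below 60% and not all replicates reaching 60%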;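 also: luciferase light reporting Pax8 driven TPO promoter activity; plate controls were median of neutral control wells for no effect and mitoxantrone controls for full effect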
# EWS-Fli block: blocks EWS/Fli oncoprotein-driven transcription; A673 NR0B1-luciferase reporter, viability-normalised; inhibition, % at 12.6 µM; actives 0.67% (n = 350,000); AID 651661;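 active = mean inhibition of at least 50% after viability correction, with every replicate also passing that limit; inconclusive = mean reaches 50% but only one of two replicates passes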;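 also: firefly luciferase signal divided by Alamar Blue viability fluorescence both relative to DMSO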
# LGR2 antag: blocks bursicon-induced cAMP signaling via Drosophila LGR2. inhibition, % at 9.99 µM. HEK293 LGR2, CRE-luciferase, bursicon-stimulated, 4 h. actives 0.35% (n = 380,000);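 active = drop in luminescence signal, shown as inhibition above about 50% in the replicate tests, limit read from the data, passing the limit was not always enough; inconclusive = probably only some replicates passing the limit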;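 also: agonist challenge used bursicon conditioned medium at about half maximal strength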
# Ecoli rRNA inh: inhibits bacterial ribosomal RNA function over humanized ribosomes. GFP signal change (wild-type ribosome), % (test concentration not listed). actives 1.6% (n = 350,000). E. coli WT GFP vs humanized-ribosome RFP mutants, fluorescence, 24 h; active compounds read low; DMSO median 0, no signal -100. AID 720706;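 active = significant combined selectivity score with lowered wild-type GFP, culture density cut under 30%, mutant RFP and density less affected; inactive = any of these conditions unmet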
# Starred values were filed as active, the others as inactive; u = inconclusive; x = no result given.
SMILES,SIRT5 inh,PGC1a acetyl inh,PAX8 reporter,EWS-Fli block,LGR2 antag,Ecoli rRNA inh
C[C@H]1C[C@@H](C)C(=O)[C@@H]([C@H](O)CC2CC(=O)NC(=O)C2)C1,x,68.3*,x,38.9,94.8*,x
Cc1nc2ccccc2c(=O)n1/N=C/c1cc(Br)cc(Br)c1O,-3.3,x,12.4,3.1,14.4,-21.8*
COc1ccc(CN2CCCC(C(=O)c3cccc(Cl)c3)C2)cc1 (stereo not given),-4.2,-5.3,9.0,7.3,2.7,-13.3
O=C(CF)N(O)c1ccc(C=Cc2ccccc2)cc1,x,20.1,-164.7,-25.7,58.3*,-5.4
CCOc1ccc(-c2c(C)n(-c3ccc(OCC)cc3)c3[n+]2CCCCC3)cc1,x,-18.5,87.3*,49.0,47.4,-46.0
COC(=O)[C@@H]1[C@@H](CO)[C@@H]2Cn3c(ccc(-c4ccccc4)c3=O)[C@H]1N2C(=O)c1ccccc1F,x,x,x,3.9,3.7,0.0
CC=Cc1ccc2n(c1=O)C[C@@H]1[C@@H](CO)[C@H](C(=O)OC)[C@H]2N1CC1CCCCC1 (mixture of isomers),-2.7,x,-1.7,0.2,21.5,-3.1
O=C(Cc1ccncc1)N1CCCCN2[C@H](CO)[C@H](c3ccc(C#Cc4ccccc4F)cc3)[C@@H]2C1,x,2.7,-2.4,-4.3,9.4,-18.8
Cc1ccc(-c2cc(-c3ccc(C)cc3)[n+](C)o2)cc1,x,-9.3,u,x,7.1,x
Cc1ccccc1-n1c(/C=C/c2ccccn2)nc2ccccc2c1=O,0.2,22.3,47.0,-28.2,-19.6,4.3
Nc1cc(N2CCNCC2)c([N+](=O)[O-])cc1Cl,x,x,-4.3,x,4.1,x
O=c1[nH]c2cc(Cl)ccc2n1C1CCN(Cc2ccc(-c3nc4ccccc4nc3-c3ccccc3)cc2)CC1,x,x,47.9,18.8,4.3,5.4
COC(=O)C1=C(c2ccc3ccccc3c2)C[C@@H]2CC[C@H]1N2C,x,15.3,4.0,-0.8,9.5,-2.1
COc1ccc(-n2c(/C=C3\C(=O)Nc4ccccc43)nc3ccccc3c2=O)cc1,111.6*,9.5,17.9,16.7,13.7,16.6
CCCNC(=O)[C@@H]1[C@@H](CO)[C@@H]2Cn3c(cccc3=O)[C@H]1N2CCC,0.7,x,-1.3,3.1,1.5,2.8
CCOc1ccccc1N=C1SCCCN1C,x,96.6*,x,x,-5.6,x
O=[N+]([O-])c1ccc(C[n+]2c(-c3ccccc3)cc(-c3ccccc3)cc2-c2ccccc2)cc1,x,x,78.5*,2.4,8.9,-57.6
CC(C)(C)C(=O)c1cn(CC(=O)NCc2ccco2)c2ccccc12,17.0*,-4.3,-95.0,-94.6,-20.9,-4.7
O=[N+]([O-])c1ccc(N2CCNCC2)cc1N1CCCCC1,1.3,x,83.1*,12.4,6.3,6.7
COc1ccc(C#Cc2ccc([C@@H]3[C@H]4CN(C(=O)Cc5ccccc5)CCCCN4[C@H]3CO)cc2)cc1,-1.1,-0.5,7.4,19.6,22.2,-3.9
C[C@@H]1O[C@@H](O[C@H]2C[C@@H](O)[C@]3(CO)[C@H]4[C@H](O)C[C@]5(C)[C@@H](C6=CC(=O)OC6)CC[C@]5(O)[C@@H]4CC[C@]3(O)C2)[C@H](O)[C@H](O)[C@H]1O,x,82.8*,x,x,x,x
O=c1[nH]c2ccccc2n1C1CCN(Cc2ccc(-c3[nH]c4cc5ncnc5cc4nc3-c3ccccc3)cc2)CC1,4.8,x,72.1*,16.9,3.6,-25.9
O=C(Cc1ccccn1)N1CCCCN2[C@@H](CO)[C@@H](c3ccc(-c4ccccc4)cc3)[C@@H]2C1,-1.9,3.5,-9.4,3.6,4.5,2.7
Cc1nc2ccccc2c(=O)n1-c1ccc(Br)cn1,-0.8,1.9,-29.0,-33.2,-29.8,5.6
COC(=O)[C@@H]1[C@@H](CO)[C@@H]2Cn3c(ccc(-c4cccc(C(=O)N(C)C)c4)c3=O)[C@H]1N2CC1CC1,-6.6,x,-8.9,-6.3,6.2,2.4
SMILES,SIRT5 inh,PGC1a acetyl inh,PAX8 reporter,EWS-Fli block,LGR2 antag,Ecoli rRNA inh
COc1cc2c(c(OC)c1OC)-c1ccc(O)cc1C(NC(C)=O)CC2 (stereo not given),x,-1.1,79.8*,24.6,16.9,8.4
COc1cc2c(c(OC)c1OC)-c1ccc(O)cc1[C@@H](NC(C)=O)CC2,0.4,x,90.0*,51.4*,0.8,11.4
CCCC#Cc1ccc([C@H]2[C@H]3CN(C(=O)Cc4ccccn4)CCCCN3[C@H]2CO)cc1,-1.6,-4.7,11.0,8.6,10.2,-0.5
COc1ccc(-c2cc(=Nc3cccc(C(=O)O)c3)c3cc(C)ccc3o2)cc1,-28.2,7.3,-32.4,14.3,55.2*,-15.4
COC(=O)[C@@H]1[C@@H](CO)[C@@H]2Cn3c(ccc(-c4ccc(F)cc4)c3=O)[C@H]1N2Cc1cccnc1,-9.5,x,x,-3.0,-4.0,-1.9
O=c1[nH]c2ccccc2n1C1CCN(C(c2cccc3ccccc23)c2nnnn2Cc2ccccc2)CC1 (stereo not given),0.9,-10.4,73.3*,11.9,28.1,26.0
O=C(Cc1cccnc1)N1CCCCN2[C@H](CO)[C@H](c3ccc(C#CC4(O)CCCC4)cc3)[C@H]2C1,-1.8,8.8,-22.1,-3.8,4.5,-2.0
COC(=O)C1=C(C(=O)OC)C2OC1c1cc3ccccc3cc12,x,x,108.6*,2.2,u,-18.7*
O=C(C1CC1)N1C[C@@H]2N[C@H](C1)[C@@H]2c1ccc(-c2ccncc2)cc1,-1.6,-15.1,85.0*,80.5*,64.7*,8.1
C[C@]12C=CC(=O)C=C1C=C[C@@H]1C2CC[C@]2(C)C(=O)CCC12 (stereo not given in full),-0.7,4.9,12.3,-4.5,1.1,-27.5*
Nc1ccc2ccc3cccc[n+]3c2c1,0.7,x,-80.3,5.3,11.0,106.0
NCCc1ccc(OCc2ccccc2)c(OCc2ccccc2)c1,-0.6,-8.0,28.6,41.1,87.7*,x
O=c1[nH]c2ccccc2n1C1CCN(C(CCc2ccccc2)c2nnnn2C2CCCC2)CC1 (stereo not given),-4.0,7.7,-7.9,28.1,65.4*,2.7
COc1cccc(C(c2nnnn2Cc2ccccc2)N2CCC(n3c(=O)[nH]c4ccccc43)CC2)c1OC (stereo not given),-0.7,10.5,90.6*,10.5,18.6,-5.0
CC1=C(O)C(=O)C=C2C1=CC=C1C2(C)CCC2(C)C3CC(C)(C(=O)O)CCC3(C)CCC12C (stereo not given),x,30.4,118.8*,64.7*,x,3.0
Cc1cccc(C)c1-n1nnnc1C(c1ccccc1OC(F)(F)F)N1CCC(n2c(=O)[nH]c3ccccc32)CC1 (stereo not given),8.2,-61.4,5.0,-4.2,22.7,19.1
N#Cc1cccc(-c2ccc([C@@H]3[C@H](CO)N4CCCCN(C(=O)Cc5ccccc5)C[C@@H]34)cc2)c1,-5.4,12.5,19.3,-0.1,9.2,1.7
C[n+]1c(-c2ccccc2)c2cc(N)ccc2c2ccc(N)cc21,2.7,2.8,96.2*,11.2,78.6*,x

# From PubChem
